Mtb hypoxia inh: Mtb hypoxia fluorescent reporter inhibition. actives 0.1% (n = 300,000). fluorescence inhibition, % (test concentration not listed). M. tuberculosis hypoxia-regulated fluorescent reporter, fluorescence; in the data active = fluorescence inhibition mostly above about 23%, no sharp cut-off; inactive = mostly below about 17%
PrP UTR inh: suppresses PrP 5' UTR mRNA reporter expression; cell-based PrP 5' UTR mRNA reporter, plate reader; inhibition, % (concentration not given with the values); actives 0.35% (n = 340,000); AID 488862; in the data active = inhibition above about 52%; also: 0 = median of the neutral control wells
GDH-TPI inh: counter-screen for M. tuberculosis FBA inhibitors: GDH-TPI coupled enzymes; GDH-TPI coupled enzyme counterscreen, NADH absorbance; actives 1.2% (n = 360,000); inhibition, % at 4.8 µM; AID 588335; in the data active = inhibition above about 30%;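 also: 0% = DMSO wells and 100% = wells lacking the enzyme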
Yp Topo-I inh: Y. pestis Topo-I inhibition via cleavage products; Y. pestis Topo-I cleavage product accumulation, plate reader; activity, % at 10 µM; actives 0.064% (n = 360,000); in the data active = activity above about 50%, passing the limit was not always enough
FBA Mtb inh: inhibitors of M. tuberculosis fructose-bisphosphate aldolase; AID 588726; inhibition, % at 1 µM; actives 2.3% (n = 360,000); P9WQA3; purified M. tuberculosis FBA, fluorescence read-out; in the data active = inhibition above about 27%;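 also: 0% = vehicle and 100% = reference inhibitor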
Target sequence (P9WQA3 whole entry, looked up): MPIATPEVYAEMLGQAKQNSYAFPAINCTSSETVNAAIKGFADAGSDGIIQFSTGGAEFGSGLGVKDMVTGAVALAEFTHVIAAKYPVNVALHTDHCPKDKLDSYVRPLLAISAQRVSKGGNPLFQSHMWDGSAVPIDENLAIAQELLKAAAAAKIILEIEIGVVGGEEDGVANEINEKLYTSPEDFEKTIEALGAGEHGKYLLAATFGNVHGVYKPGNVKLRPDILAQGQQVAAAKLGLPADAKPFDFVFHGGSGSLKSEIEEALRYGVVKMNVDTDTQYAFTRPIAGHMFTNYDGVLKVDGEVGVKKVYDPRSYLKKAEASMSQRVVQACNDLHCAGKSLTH
PrPC TRFRET: inhibitors of human cell surface prion protein PrPC. TR-FRET read-out. inhibition, % at 13.8 µM. actives 0.43% (n = 370,000); in the data active = inhibition above about 24%; also: 0% = median of the test wells and 100% = reference compound wells
Starred values were filed as active, the others as inactive; . = no result shown; + = active, no number. Only some compounds are listed: those with a hit (about 3.8% of all), similar ones and a draw of the others.

SMILES | Mtb hypoxia inh | PrP UTR inh | GDH-TPI inh | Yp Topo-I inh | FBA Mtb inh | PrPC TRFRET
C/C(=N\Nc1ccc(Cl)c(C(=O)O)c1)c1ccccn1 | . | -15 | 37* | -4 | 1 | 4
CS(=O)(=O)c1ccc2nc(NC(=O)c3cccc([N+](=O)[O-])c3)sc2c1 | -6 | -25 | 39* | 1 | -2 | -4
O=C(COC(=O)c1ccc([N+](=O)[O-])o1)Nc1ccc(F)cc1 | 35* | -13 | 8 | 5 | 0 | -26
COc1ccc(/C=N/NC(=S)Nc2cccc(C(=O)O)c2)cc1OC | . | 3 | 50* | -10 | 7 | -11
O=C(NN=Cc1ccc([N+](=O)[O-])cc1)c1ccncc1 | 11 | -11 | 40* | -3 | 0 | -16
COc1ccc(NC(=O)N(C)CC2Oc3c(NC(=O)Nc4ccc5c(c4)OCO5)cccc3C(=O)N(C(C)CO)CC2C)cc1 (stereo unspecified) | 4 | . | . | . | . | .
CNc1cncc(-c2ccc(F)c(F)c2)n1 | . | . | 23 | -3 | 168* | -1
CCN1CC2C3C(=O)N(C)C(=O)C3[C@](Cc3ccccc3)(C1=O)N2C(=O)c1ccc(Cl)cc1 (stereo partly specified) | 14 | . | . | . | . | .
COc1ccc2c(c1OC)C(=O)N1N=C(c3ccc(Br)cc3)CC21 (stereo unspecified) | 16 | -33 | 13 | 15 | 1 | .
O=C(Cc1ccc(Cl)cc1)Nc1cccc(-c2nnc(-c3ccco3)o2)c1 | 0 | -12 | 20 | -1 | 8 | -6
Cc1ccc(C2C(=O)c3ccccc3C2=O)cc1 | 16 | -8 | 4 | 1 | -2 | -9
O=C1N/C(=N/O)S/C1=C/c1cccc([N+](=O)[O-])c1 | 11 | -7 | 26 | -5 | 3 | -21
COc1cc(/C=N/NC(=O)c2ccc3c(c2)OCO3)ccc1O | . | -20 | 35* | -3 | 1 | 4
CCCOc1ccc(C(CC)=NNC(=O)C2(C)CC2(Br)Br)cc1 (stereo unspecified) | 8 | . | . | . | . | .
CCN(CC)c1ccc(-c2nn3c(-c4ccc(C(C)(C)C)cc4)nnc3s2)cc1 | . | . | . | . | . | 12
Nc1nc(NCCOCCO)nc(NCC2CCCO2)c1[N+](=O)[O-] (stereo unspecified) | -3 | 0 | 43* | -4 | -1 | -9
CC(C)c1ccc2oc(-c3ccc(N)cc3)nc2c1 | 1 | 37 | 29 | 2 | 191* | -3
CCOC(=O)C(/C=C(\C#N)C(=O)OCC)=C(/N)N1CCN(c2ccccc2)CC1 | . | -30 | 36* | 8 | 0 | 2
CC(C)C(NC(=O)c1ccccc1)C(=O)OCC(=O)NCCc1ccc(F)cc1 (stereo unspecified) | 13 | . | . | . | . | .
Cc1cccc2c1-c1sc(C(=O)Nc3cccc([N+](=O)[O-])c3C)cc1CO2 | 3 | -27 | 14 | -9 | 7 | 2
Cc1cc(N2CCN(C)CC2)nc2ccc(NC(=O)CCC(=O)NCCCOC(C)C)cc12 | 7 | -10 | 4 | -6 | 25 | 4
O=C(NN=Cc1ccc(OCc2ccccc2)cc1)c1ccncc1 | 36* | . | . | . | . | .
COc1ccc(C=NNC(=S)Nc2ccc(F)cc2)cc1OC | 12 | -15 | 69* | -1 | 1 | -10
O=C(N/N=C/c1ccccn1)c1sc2ccccc2c1Cl | . | -11 | 35* | 17 | -7 | 2
COc1cc2cc(C(=O)N/N=C/c3ccc(F)cc3)[nH]c2cc1OC | . | -12 | 46* | -15 | 0 | 0
SMILES | Mtb hypoxia inh | PrP UTR inh | GDH-TPI inh | Yp Topo-I inh | FBA Mtb inh | PrPC TRFRET
CCCCCCCCSc1nnc(N=CN(C)C)s1 | 4 | . | . | . | . | .
Cc1nc2ccc([N+](=O)[O-])cc2c(=O)n1Cc1ccc(Cl)cc1 | -6 | -5 | 6 | 3 | 2 | -2
COc1ccc(CNC(=O)c2cc3c(=O)n4cccc(C)c4nc3n(CC3CCCO3)c2=N)cc1 (stereo unspecified) | 1 | -1 | 4 | -7 | 14 | -41
NC(N)=NN=Cc1ccc(Cl)c([N+](=O)[O-])c1 | 0 | . | . | . | . | .
Cc1ccc2occ(C=NNC(=O)c3ccccc3Br)c(=O)c2c1 | 2 | . | . | . | . | .
Cc1ccc(C(=O)/C=C/N(C)C)cn1 | 17 | -23 | 31* | 0 | -2 | -4
CCC1CCCCN1CCCNC(=O)CC1Oc2ccccc2NC1=O (stereo unspecified) | . | -14 | 6 | -2 | 1 | 3
CC(=NNc1ccc(Cl)c(C(=O)O)c1)c1ccc(Br)s1 | -2 | . | . | . | . | .
O=C(O)C/C(=C\c1ccc(N2CCOCC2)c([N+](=O)[O-])c1)c1nc2ccccc2s1 | 11 | -12 | 33* | 9 | 0 | -11
CN(C(=O)c1cc2c(=O)n3ccccc3nc2n1C)C1CCCCC1 | 3 | -69 | 19 | 8 | + | 0
COc1ccc(CC(C)=NNC(=O)c2cn(C)c3ccccc23)cc1OC | 1 | . | . | . | . | .
Cc1cccn2c(=O)c3cc(C(=O)NC4CCCC4)c(=N)n(CCCN4CCOCC4)c3nc12 | 0 | -22 | -1 | -3 | 141* | -17
CCN(CC)c1ccc(C(=O)N/N=C(\C)c2ccc(OC)c(OC)c2)cc1 | . | -20 | 32* | 11 | -2 | -2
COc1cc(/C=N/NC(=O)CNC(=O)c2ccco2)ccc1O | . | -13 | 9 | -1 | 4 | -1
N#C/C(=C\c1ccccc1)C(=O)NC1CC1 | 10 | -9 | 9 | 9 | -1 | 4
CCCCN(CCCC)C(=O)C1(P(=O)(c2ccccc2)c2ccccc2)CCC1 | 4 | -15 | -4 | 55* | 5 | -4
O=C1c2ccccc2NC(c2ccccc2)N1/N=C/c1ccccc1 (stereo unspecified) | . | 3 | 1 | -2 | 7 | 9
Cc1ccc(C(=O)OCC(=O)NC2CCCC(C)C2C)cc1S(=O)(=O)N1CCCCC1 (stereo unspecified) | 24* | -18 | 4 | 14 | -2 | -2
Cc1ccc(CN2C(=O)N/C(=C\c3cccn3-c3cccc(C(=O)O)c3)C2=O)cc1 | 4 | -23 | 22 | 12 | -4 | -10
O=C1NC(=Nc2ccccc2)S/C1=C\c1cccnc1 | 5 | -14 | 33* | -2 | 0 | 3
COc1ccc(S(=O)(=O)c2c(N)n(Cc3ccco3)c3nc4ccccc4nc23)cc1 | -5 | 5 | 15 | -2 | 51* | 3
COc1ccc(C=NNC(=O)c2ccc(-c3ccccc3)cc2)c(OC)c1OC | -1 | . | . | . | . | .
Nc1ccc(C(=O)NN=C/C=C/c2ccc([N+](=O)[O-])cc2)cc1 | 12 | . | . | . | . | .
CN(C)C(=O)/C(=C/c1ccc(-c2cccc([N+](=O)[O-])c2)o1)NC(=O)c1ccccc1 | 13 | 3 | 53* | 22 | -3 | -19
CS(=O)(=O)N(CC(=O)NN=Cc1ccco1)c1ccccc1Br | -2 | . | . | . | . | .
SMILES | Mtb hypoxia inh | PrP UTR inh | GDH-TPI inh | Yp Topo-I inh | FBA Mtb inh | PrPC TRFRET
CCCC=NNC(=O)c1cccc(Br)c1 | 7 | . | . | . | . | .
N#Cc1cc(C#N)c(N2CCN(c3ccccn3)CC2)nc1N | 7 | -17 | 32* | -4 | 0 | -6
O=c1[nH]c(=S)n(-c2ccc(F)cc2)c(O)c1/C=N/N1CCOCC1 | 3 | -23 | 31* | -2 | -1 | 5
CCOc1ccc(N(CC)C(=O)c2cn(CC)c(=O)c3cc(OC)c(OC)cc23)cc1 | 1 | -15 | 4 | 8 | 2 | 6
COc1cccc2sc(Nc3nc(-c4ccccn4)cs3)nc12 | -69 | -33 | 23 | 35 | 2 | .
CN(C)c1ccc(S(=O)(=O)N2CCCCC2)cc1NC(=O)CCNC(=O)c1ccccc1Cl | 23* | -19 | 6 | 24 | 0 | 6
CC1(C)CC(=O)C=C(NNC(=O)c2ccccc2O)C1 | -9 | -51 | 40* | 4 | 0 | -8
NS(=O)(=O)c1ccc(N2N=C(c3ccccc3)CC2c2cccc(Cl)c2)cc1 (stereo unspecified) | 0 | -7 | 19 | -10 | 178* | 10

Source: PubChem BioAssay (several laboratories)
